Compounds with a hit are over-represented: about 2.2% of the library has one in this group of screens.
JMJD2C inh: inhibitors of human GASC-1 (JMJD2C) demethylase. Q9H3R0. GST-JMJD2C(1-420) H3K9me3 demethylation, DELFIA europium. inhibition, % at 2.35 µM. 330,000 compounds, 0.069% hits. AID 2099;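 active = more than half of a compound's replicate wells show inhibition beyond 50%, single wells judged on their own value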;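 also: signal counts dimethyl H3K9 product captured on neutravidin plate; 0% = median of DMSO wells and 100% = 0.3 times that DMSO median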
Granule exo inh: lytic granule exocytosis inhibition. TALL-104 LAMP-1 surface exposure, flow cytometry; cells stimulated with thapsigargin and PMA. inhibition, % at 10 µM. 360,000 compounds, 0.66% hits. AID 651702;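 active = inhibition above about 55%, limit read from the data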
m5-HT2A agonist: agonists of mouse serotonin 5-HT2A receptor (HTR2A). CHO-K1 mHTR2A beta-arrestin complementation, luminescence; percent of 30 µM serotonin response. activation, % at 7.6 µM. 360,000 compounds, 0.66% hits. AID 624169;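 active = activation above a run cutoff, the mean activation of all tested compounds plus 3 SD, cut at about 14% in these data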;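 also: 0% = plate median of compound wells and 100% = 30 µM serotonin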
Target sequence (P35363 whole entry, looked up): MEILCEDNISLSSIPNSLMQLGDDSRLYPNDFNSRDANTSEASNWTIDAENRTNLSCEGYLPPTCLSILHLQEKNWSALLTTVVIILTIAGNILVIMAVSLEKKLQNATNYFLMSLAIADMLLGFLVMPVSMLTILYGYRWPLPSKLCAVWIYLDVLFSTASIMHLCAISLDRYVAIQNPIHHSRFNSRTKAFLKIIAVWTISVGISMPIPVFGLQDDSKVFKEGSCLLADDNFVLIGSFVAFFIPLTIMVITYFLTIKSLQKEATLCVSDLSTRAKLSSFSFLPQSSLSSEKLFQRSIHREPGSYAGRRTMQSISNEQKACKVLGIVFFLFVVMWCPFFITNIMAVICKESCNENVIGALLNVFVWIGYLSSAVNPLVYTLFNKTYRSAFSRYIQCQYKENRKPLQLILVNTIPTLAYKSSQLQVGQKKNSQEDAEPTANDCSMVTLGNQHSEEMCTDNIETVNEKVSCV
MEX-5 binding: C. elegans MEX-5 TCR-2 RNA binding activity | 300,000 compounds, 0.38% hits | activity score (negative = inhibition of binding), % at 10 µM | AID 1832 | MEX-5/FITC-TCR2 RNA binding, fluorescence polarization; active compounds read low;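 active = inhibition past about -25% in most replicates, and total fluorescence under double the plate's negative control median, limit read from the data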;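 also: 0% = DMSO and -100% = 5 µM competing unlabeled TCR2 RNA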
V-ATPase pHluor: yeast V-ATPase proton transport regulation by pHLuorin; response, % at 10 µM; 350,000 compounds, 0.37% hits; S. cerevisiae, pHLuorin cytosolic pH fluorescence; AID 504577; in the data active = response mostly above about 7.3%, no sharp cut-off; inactive = mostly below about 5.4%; also: actives read high
VLA-4 inh: inhibition in a human VLA-4 binding assay | VLA-4 expressing cells, ligand binding flow cytometry | inhibition, % (about 7 µM as worked out from the volumes in the protocol) | 330,000 compounds, 0.2% hits | P13612; in the data active = inhibition above about 50%
Granule exo CP1: lytic granule exocytosis inhibition; inhibition, % at 10 µM; TALL-104 cells, LAMP-1 externalization, flow cytometry; stimulated with PMA plus thapsigargin; shares compounds with Granule exo inh; AID 651954; 1,500 compounds, 11% hits; in the data active = inhibition above about 60%;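 also: 0% = stimulated vehicle wells and 100% = unstimulated wells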
Active calls of the source: *.

What do the screens show for `Cc1cc(OC(C)C(=O)N2CCN(c3ccc(F)cc3)CC2)c2c(C)c(C)c(=O)oc2c1` (stereo not given)?
JMJD2C inh: -5; Granule exo inh: 64*; m5-HT2A agonist: 0; MEX-5 binding: -1; V-ATPase pHluor: 3; VLA-4 inh: -6; Granule exo CP1: -12

How did Cc1[nH][nH]c(=O)c1C(c1ccc(-c2cccc(Cl)c2)o1)c1c(C)[nH][nH]c1=O do in these assays?
JMJD2C inh: 17; Granule exo inh: 36; m5-HT2A agonist: 1; MEX-5 binding: 3; V-ATPase pHluor: 3; VLA-4 inh: -9

What do the screens show for `Cc1cccc2c1-c1sc(C(=O)NCCCN3CCCC(C)C3)cc1CO2` (stereo not given)?
JMJD2C inh: -3; Granule exo inh: 85*; m5-HT2A agonist: -15; MEX-5 binding: 2; V-ATPase pHluor: -2; VLA-4 inh: 10; Granule exo CP1: -2

How did c1ccc2[nH]c(Cn3nnc4ccccc43)nc2c1 do in these assays?
JMJD2C inh: 0; Granule exo inh: 59*; m5-HT2A agonist: -3; MEX-5 binding: -2; V-ATPase pHluor: 2; VLA-4 inh: 34; Granule exo CP1: -5

What do the screens show for `CCC1CCCCN1C(=O)COc1ccc(N(C)S(=O)(=O)c2ccc(C)cc2)cc1` (stereo not given)?
JMJD2C inh: 12; Granule exo inh: 0; m5-HT2A agonist: 1; MEX-5 binding: -2; V-ATPase pHluor: -1; VLA-4 inh: -23

How did Cc1ccc2sc(N(CCCN(C)C)C(=O)c3ccc(S(=O)(=O)N(C)Cc4ccccc4)cc3)nc2c1C do in these assays?
JMJD2C inh: inconclusive; Granule exo inh: 66*; m5-HT2A agonist: -9; MEX-5 binding: 1; V-ATPase pHluor: -1; VLA-4 inh: 14; Granule exo CP1: 58

What do the screens show for `Cc1ccc(N2C(=O)C3C4C=CC(CNC(=S)Nc5ccc(Cl)cc5)(O4)C3C2=O)cc1` (stereo not given)?
JMJD2C inh: -3; Granule exo inh: 39; m5-HT2A agonist: -2; MEX-5 binding: 1; V-ATPase pHluor: -5; VLA-4 inh: 21

Results for O=C(O)CCCCCCCCCCCNC(=O)NC12CC3CC(CC(C3)C1)C2 ?
JMJD2C inh: 1; Granule exo inh: 80*; m5-HT2A agonist: 2; V-ATPase pHluor: 9; VLA-4 inh: -3; Granule exo CP1: -3

How did CN(c1ccccc1)S(=O)(=O)c1ccc(C(=O)NCCc2ccc(F)cc2)cc1 do in these assays?
JMJD2C inh: 56; Granule exo inh: 72*; m5-HT2A agonist: -5; MEX-5 binding: 0; V-ATPase pHluor: 2; VLA-4 inh: 8; Granule exo CP1: -4

What do the screens show for `N#Cc1ccsc1NC(=O)CCN1CCN(C(c2ccccc2)c2ccccc2)CC1`?
JMJD2C inh: 13; Granule exo inh: 77*; m5-HT2A agonist: -9; MEX-5 binding: 4; V-ATPase pHluor: 1; VLA-4 inh: 5; Granule exo CP1: -10

How did Cc1cccc(C)c1OCC(O)CN(Cc1ccccc1O)C1CCCCC1 (stereo not given) do in these assays?
JMJD2C inh: -23; Granule exo inh: 57*; m5-HT2A agonist: 2; MEX-5 binding: 1; V-ATPase pHluor: -2; VLA-4 inh: -2; Granule exo CP1: -4

How did Cc1cccc(CN2CCC(C(=O)Nc3cccc(-c4cccc(F)c4)c3)CC2)n1 do in these assays?
JMJD2C inh: 3; Granule exo inh: 62*; m5-HT2A agonist: -15; MEX-5 binding: 0; V-ATPase pHluor: 1; VLA-4 inh: 4; Granule exo CP1: -8

How did Fc1cccc(CNc2ncnc3ccc(-c4ccc5c(c4)OCO5)cc23)c1 do in these assays?
JMJD2C inh: 7; Granule exo inh: 65*; m5-HT2A agonist: -6; V-ATPase pHluor: 4; VLA-4 inh: -3; Granule exo CP1: -12

Results for Cc1cccc(-n2cc3c(=O)n(C)c(=O)n(C)c3c2)c1 ?
JMJD2C inh: 18; Granule exo inh: 0; m5-HT2A agonist: -5; MEX-5 binding: 0; V-ATPase pHluor: 2; VLA-4 inh: 10

Results for CCOC(=O)C1CCCN(Cc2ccc(OCc3ccccc3)c(OC)c2)C1 (stereo not given) ?
JMJD2C inh: -4; Granule exo inh: 57*; m5-HT2A agonist: 6; MEX-5 binding: 0; V-ATPase pHluor: 5; VLA-4 inh: 7; Granule exo CP1: -13

What do the screens show for `Cc1ccc2c(c1)C(O)(CC(=O)c1ccc(C)s1)C(=O)N2` (stereo not given)?
JMJD2C inh: 3; Granule exo inh: -3; m5-HT2A agonist: 1; MEX-5 binding: -1; V-ATPase pHluor: 1; VLA-4 inh: 2

Results for C[C@@H]1CN([C@@H](C)CO)C(=O)CCCn2nncc2CO[C@H]1CN(C)S(=O)(=O)c1cccc(C#N)c1 ?
Granule exo inh: 9; m5-HT2A agonist: -5; V-ATPase pHluor: 1

What do the screens show for `CCCCCC(=O)N1C[C@H](n2cc(-c3ccc(F)cc3)nn2)[C@@H](O)C[C@@H]1c1ccc(Cl)cc1`?
Granule exo inh: 0; m5-HT2A agonist: 3; V-ATPase pHluor: 1

How did CCC1COC(c2cccn2Cc2ccccc2Cl)=N1 (stereo not given) do in these assays?
JMJD2C inh: -3; Granule exo inh: -4; m5-HT2A agonist: 1; MEX-5 binding: 1; V-ATPase pHluor: 0; VLA-4 inh: 6

What do the screens show for `CCOc1cc(C2Nc3cccc4cccc(c34)N2)ccc1O`?
JMJD2C inh: 6; Granule exo inh: 13; m5-HT2A agonist: -3; MEX-5 binding: -1; V-ATPase pHluor: 1; VLA-4 inh: 9

How did CCN(C[C@H]1N[C@@](Cc2ccccc2)(C(=O)OC)[C@H]2C(=O)N(Cc3ccccc3)C(=O)[C@@H]12)S(=O)(=O)c1ccc(F)cc1 do in these assays?
JMJD2C inh: -6; Granule exo inh: 8; m5-HT2A agonist: -5; V-ATPase pHluor: 1; VLA-4 inh: 37

How did CN(C)CCCN(C(=O)CCc1ccccc1)c1nc2ccc(Cl)cc2s1 do in these assays?
JMJD2C inh: 11; Granule exo inh: 72*; m5-HT2A agonist: -10; MEX-5 binding: 2; V-ATPase pHluor: -1; VLA-4 inh: 27; Granule exo CP1: 51

Results for Cc1coc2c1c(C)cc1oc(=O)c(Cc3ccccc3)c(C)c12 ?
JMJD2C inh: 10; Granule exo inh: 63*; m5-HT2A agonist: 2; MEX-5 binding: 1; V-ATPase pHluor: 2; VLA-4 inh: -8; Granule exo CP1: -11

What do the screens show for `COc1ccc(C(=O)CSc2cc(C)nc(SCC(=O)c3ccc(C)cc3)n2)cc1`?
JMJD2C inh: 2; Granule exo inh: 56*; m5-HT2A agonist: 0; MEX-5 binding: -1; V-ATPase pHluor: -2; VLA-4 inh: -14; Granule exo CP1: -12

What do the screens show for `N#CC1C(=O)c2ccccc2C1c1ccccc1` (stereo not given)?
Granule exo inh: 64*; m5-HT2A agonist: -3; V-ATPase pHluor: 0; Granule exo CP1: -14

How did COc1cc(Cl)c(CN2CCCC(CO)(Cc3ccccc3F)C2)cc1OC (stereo not given) do in these assays?
JMJD2C inh: -8; Granule exo inh: 66*; m5-HT2A agonist: 6; MEX-5 binding: -1; V-ATPase pHluor: -3; VLA-4 inh: 8; Granule exo CP1: -13

Screening results: PubChem, several laboratories
